# Compound activity as filed in PubChem BioAssay.
# In the library only some 7.5% were active in any assay of this set; here they are far more common.
# NPC1 promoter act: qHTS Assay for NPC1 Promoter Activators; Huh7 NPC1 promoter luciferase reporter, 24 h; Potency, µM (titrated, usually from 9.22 µM), usual class: activators; 2.4% of 320,000 active; AID 485313, 2010; note: nearly all actives have a fitted effect of over 60% in size
#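 Readout is luciferase luminescence, reflecting NPC1 promoter activation in stably transfected Huh7 cells after 24 h compound exposure at 37 °C in reduced-serum medium with 10% FBS.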
# Luc counter: Counterscreen for Luciferase (Kinase-Glo TM) Inhibition. Kinase-Glo luciferase, ATP luminescence, 8 min. Potency, µM (highest dose often 38.3 µM), usual class: inhibitors. 0.28% of 200,000 active. AID 1379, 2008; note: nearly all actives have a fitted effect of over 60% in size
#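 Substrate mix (final 50 mM imidazole pH 7.2, 50 mM KCl, 7 mM MgCl2, 10 uM ATP, 0.01% Tween 20, 0.05% BSA) plus pin-tool compound, then Kinase-Glo detection mix; 8 min ambient, luminescence read.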
# ELG1 genotox: qHTS screen for small molecules that induce genotoxicity in human embryonic kidney (HEK293T) cells expressing luciferase-tagged ELG1 | Potency, µM (series often up to 46 µM), hits mostly activators | HEK293T ELG1-luciferase reporter, luminescence, 16 h | AID 504466, 2011 | 1.3% of 330,000 active; note: nearly all actives have a fitted effect of over 60% in size
#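 DMSO vehicle served as control against compound-treated ELG1-luciferase HEK293T cells; exposure lasted 16 hr at 37 °C and 5% CO2, followed by ONE-Glo luminescence detection after 30 min.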
# FLuc modulator: qHTS profiling assay for firefly luciferase inhibitor/activator using purifed enzyme and Km concentrations of substrates (counterscreen for miR-21 project); Luciferin 4-monooxygenase (Photinus pyralis), P08659; purified FLuc, Km substrates, luminescence inhibition; Potency, µM (top dose mostly 57.5 µM), hits mostly inhibitors; 6.9% of 360,000 active; AID 588342, 2011; note: nearly all actives have a fitted effect of over 55% in size
# Target sequence (P08659 whole entry, looked up): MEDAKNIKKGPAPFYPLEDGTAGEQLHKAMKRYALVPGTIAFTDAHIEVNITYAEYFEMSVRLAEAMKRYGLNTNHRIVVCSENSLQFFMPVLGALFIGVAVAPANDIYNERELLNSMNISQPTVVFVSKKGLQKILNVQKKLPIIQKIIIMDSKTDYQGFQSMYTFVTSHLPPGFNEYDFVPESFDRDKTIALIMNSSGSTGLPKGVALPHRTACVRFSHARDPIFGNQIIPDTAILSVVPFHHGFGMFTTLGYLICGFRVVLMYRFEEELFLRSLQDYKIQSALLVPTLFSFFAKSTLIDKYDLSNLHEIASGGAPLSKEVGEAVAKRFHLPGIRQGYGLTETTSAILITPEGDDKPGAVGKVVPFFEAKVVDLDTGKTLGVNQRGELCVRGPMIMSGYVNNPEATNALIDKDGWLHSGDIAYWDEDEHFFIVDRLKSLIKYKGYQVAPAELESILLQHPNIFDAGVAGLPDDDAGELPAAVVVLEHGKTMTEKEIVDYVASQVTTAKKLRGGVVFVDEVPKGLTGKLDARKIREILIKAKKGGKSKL
#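 Purified P. pyralis luciferase, 10 nM final, with Km-level 10 uM D-luciferin and 10 uM ATP in 50 mM Tris acetate pH 7.5, 10 mM Mg acetate, 0.01% Tween-20, 0.05% BSA; 6-point qHTS titration about 60 µM downward; luminescence read.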
# SMN2 splice up: qHTS Assay for Enhancers of SMN2 Splice Variant Expression. AID 1458, 2008. 2.8% of 210,000 active. HEK293 SMN2-luciferase splicing reporter, luminescence, 30-36 h. Potency, µM (series often up to 46.1 µM), usual class: activators; note: nearly all actives have a fitted effect of over 55% in size
#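 qHTS luciferase splicing reporter: luminescence rises when SMN2 exon 7 is included in transfected HEK293 cells. Compound exposure lasted 30-36 h at 37C, with 4.5 mM final sodium butyrate as control, followed by a ONE-Glo read.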
# Rab9 promoter act: qHTS Assay for Rab9 Promoter Activators; Potency, µM (doses to about 9.22 µM), actives largely listed as activators; 2.8% of 320,000 active; AID 485297, 2010; Huh7 Rab9 promoter-luciferase reporter, luminescence, 24 h; note: nearly all actives have a fitted effect of over 60% in size
#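 Using Huh7 cells stably transfected with Rab9 promoter–luciferase, compounds were incubated 24 h at 37 °C, 5% CO2; luciferase luminescence was read 10 min after reagent addition.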
# Hits are given with their value; n = inactive; u = inconclusive; x = no result shown; [ ] = another dose, or the depositor's remark. Calls come from the whole dose curve; as a rule, active = well fitted curve in the direction sought with a large enough effect; inconclusive = small, poorly fitted or top-dose-only effect, or another doubt; inactive = no such curve, though single readings can be large; an effect the other way counts as inactive or inconclusive.
SMILES,NPC1 promoter act,Luc counter,ELG1 genotox,FLuc modulator,SMN2 splice up,Rab9 promoter act
CCCc1cc(=O)n2[nH]c(-c3ccc(Cl)cc3)cc2n1,u,x,u,15µM,x,2.8µM
O=C(Nc1cccc(Cl)c1)C1CCN(S(=O)(=O)Cc2ccccc2)CC1,x,x,x,n,x,x
Brc1ccc(-c2cn3c(n2)SCC3)cc1,1.1µM,n,10µM,5.4µM,10µM,0.71µM
CNC(=O)c1cc2cccc(OC)c2oc1=O,n,n,n,n,n,n
COc1ccccc1-c1nnc(NC(=O)CSc2nncn2C)s1,u,n,n,0.757µM,11.2µM,u
Cn1c(O)c(N=Nc2ccccc2[N+](=O)[O-])c2ccccc21,3.5µM,x,u,u,x,u
Cc1cc(C)nc(Nc2ccc(C(=O)O)cc2)n1,3.55µM,n,u,15.1µM,11.2µM,1.78µM
CCCCc1ccc(NC(=S)N2CCN(C)CC2)cc1,n,x,n,15.1µM,x,n
Cc1ccc(N2C(=O)[C@@H]3CSC(c4ccc(Cl)cc4)N3C2=O)cc1 (stereo partly drawn),x,x,x,n,n,x
COc1ccccc1C(=O)COC(=O)c1cc(=O)[nH]c2ccccc12,n,x,u,n,x,n
COc1ccccc1NC(=O)c1ccc(NC(=O)CSc2nncn2C)cc1,n,n,n,n,n,n
CCS(=O)(=O)Nc1cc(-c2nc3cccnc3s2)ccc1C,3.5µM,n,2.9µM,9.5µM,11µM,n
Cc1cc(-c2nnc3n2N=C(c2ccccc2)CS3)n[nH]1,n,x,u,n,x,n
Cc1cccc(C)c1NC(=O)Cn1nc(C)c2sc3ccccc3c2c1=O,x,x,x,n,x,x
Cc1ccc(/C=C/c2onc(C)c2S(=O)(=O)N2CCC(C(=O)NCC(C)c3ccccc3)CC2)cc1 (stereo not drawn),x,x,x,n,x,x
Cc1ccc(-c2nc(C)c(CCNC(=O)c3ccco3)s2)cc1,x,x,x,17µM,x,x
Nc1nc2ccc(Cc3ccncc3)cc2s1,n,x,u,16.9µM,x,u
O=C1/C(=C\c2ccccc2)CCc2c1[nH]c1ccccc21,u,n,1.46µM,2.69µM,11.2µM,u
CC(=O)c1cccc(NC(=O)C2CCN(C(=O)c3ccc([N+](=O)[O-])cc3)CC2)c1,n,n,n,n,n,n
O=C(O)CCC(=O)/C=C/c1ccccc1,n,n,n,n,x,n
Clc1ccccc1-c1nc(-c2ccccc2)n[nH]1,3.16µM,n,u,6.75µM,u,2.82µM
CC(=O)Nc1ccc(NC(=O)C(C)Sc2n[nH]c(-c3ccc(C)cc3)n2)cc1 (stereo not drawn),n,x,n,24µM,x,u
Oc1ccc2ccccc2c1C1Nc2cccc3cccc(c23)N1,n,n,n,n,n,n
c1cncc(CNc2ccc3c(c2)OCO3)c1,n,n,n,n,n,n
O=C(CN1C(=O)c2cccc3cccc1c23)Nc1cccc(F)c1,x,x,x,n,n,x
SMILES,NPC1 promoter act,Luc counter,ELG1 genotox,FLuc modulator,SMN2 splice up,Rab9 promoter act
Cc1c(C(=O)N(Cc2ccco2)Cc2ccccc2Cl)oc2ccc(F)cc12,x,x,x,n,n,x
O=C(O)c1cccc(NC(=S)N/N=C/c2ccccc2OCc2ccc(Br)cc2)c1,n,n,n,24µM,u,n
COc1ccc(Nc2nccc(-c3cccc(N)c3)n2)cc1,1.78µM,x,n,2.69µM,x,u
COc1ccc(/C=N\NC(=O)c2cccc([N+](=O)[O-])c2)cc1Cn1cc([N+](=O)[O-])cn1,n,n,n,n,x,n
COc1ccc(NC(=O)COc2ccc(S(=O)(=O)NC3CCCCC3)cc2)c(OC)c1,x,x,x,n,n,x
Cc1nn(CC(=O)N2CCC(C)CC2)c(=O)c2cc3occc3n12,x,x,x,n,n,x
O=C(N/N=C/c1c[nH]c2ccccc12)c1ccn(Cc2ccc(Cl)cc2Cl)n1,n,n,n,u,n,n
Oc1ccccc1CNc1ccc2c(c1)OCCO2,n,n,u,12µM,x,3.55µM
CCSc1nc2c(cnn2-c2ccccc2)c(=O)n1N,2.24µM,x,u,13.5µM,x,1.26µM
